For some of these results: Entries with a potency or affinity are not part of this list.
Tests used:
Set-up in all cases: scale not given: direction of the effect not stated beside the values
[1] = target: Protein translocase subunit SecA (Escherichia coli (strain K12)) (UniProt P10408); assay: Assay to Identify E. coli SecA ATPase Inhibitors; assay type: functional; conditions: 30 µM
[2] = target: T1, Ubiquitin-activating enzyme e1, putative (Leishmania donovani (strain BPK282A1)) (UniProt E9BSI1); assay: Leishmania donovani Ubiquitin Activating Enzyme (LdE1); assay type: functional; conditions: 30 µM
T1 sequence (whole entry): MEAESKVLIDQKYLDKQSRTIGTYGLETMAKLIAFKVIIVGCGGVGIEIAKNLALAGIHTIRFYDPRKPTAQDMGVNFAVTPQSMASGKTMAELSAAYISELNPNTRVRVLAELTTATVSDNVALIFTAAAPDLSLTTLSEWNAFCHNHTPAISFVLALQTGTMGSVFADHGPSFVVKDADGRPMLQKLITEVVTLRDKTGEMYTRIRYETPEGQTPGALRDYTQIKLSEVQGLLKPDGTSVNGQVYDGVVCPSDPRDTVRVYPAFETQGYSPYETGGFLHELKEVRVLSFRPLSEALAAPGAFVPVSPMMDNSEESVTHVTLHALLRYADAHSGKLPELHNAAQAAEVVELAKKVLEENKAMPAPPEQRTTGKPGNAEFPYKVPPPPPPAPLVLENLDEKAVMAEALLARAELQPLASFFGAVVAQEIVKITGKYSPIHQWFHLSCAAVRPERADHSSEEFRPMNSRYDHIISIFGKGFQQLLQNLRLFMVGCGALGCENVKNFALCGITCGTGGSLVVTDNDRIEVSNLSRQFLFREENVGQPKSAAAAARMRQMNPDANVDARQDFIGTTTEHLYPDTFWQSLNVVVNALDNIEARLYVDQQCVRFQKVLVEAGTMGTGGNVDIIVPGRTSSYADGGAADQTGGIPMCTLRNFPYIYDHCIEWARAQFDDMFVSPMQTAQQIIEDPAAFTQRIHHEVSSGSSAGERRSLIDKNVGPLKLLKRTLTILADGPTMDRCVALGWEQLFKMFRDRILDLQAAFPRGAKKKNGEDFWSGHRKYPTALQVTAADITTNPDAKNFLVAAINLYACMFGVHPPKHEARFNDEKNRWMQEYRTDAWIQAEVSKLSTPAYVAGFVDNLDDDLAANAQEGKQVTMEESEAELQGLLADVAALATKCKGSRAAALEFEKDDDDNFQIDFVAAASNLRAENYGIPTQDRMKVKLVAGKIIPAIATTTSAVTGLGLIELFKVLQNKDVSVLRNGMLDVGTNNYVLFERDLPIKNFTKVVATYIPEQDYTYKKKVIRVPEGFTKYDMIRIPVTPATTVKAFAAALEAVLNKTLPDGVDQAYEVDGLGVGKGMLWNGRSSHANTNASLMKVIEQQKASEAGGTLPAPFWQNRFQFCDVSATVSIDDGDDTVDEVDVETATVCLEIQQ

[3] = target: AMP-activated protein kinase, AMPK (Homo sapiens) (UniProt P54646+O43741+P54619+Q9UGJ0+Q9Y478+Q13131+Q9UGI9); assay: AMP-dependent Kinase enzyme assay. An in vitro enzyme assay that detects ADP turnover that is directly proportional to AMPK activity. This uses naive AMPK that is activated during the assay with MK-8722; assay type: functional; conditions: 30 µM
[4] = target: Sialic acid-binding Ig-like lectin 9 (Homo sapiens) (UniProt Q9Y336); assay: Hs-Siglec9 ALPHAscreen SOP 20170721; conditions: 10 µM
Trypanosoma cruzi = assay: Trypanosoma cruzi phosphomannomutase and mannose-1-phosphate guanylyltransferase assay; assay type: functional; conditions: 10 µM
[5] = target: T2, Arginase-2, mitochondrial (Homo sapiens) (UniProt P78540); assay: in vitro enzyme assay to detect the production of urea directly proportional to the activity of Arginase II; assay type: functional; conditions: 33.3 µM; further: in the data most compounds retested in dose-response had high values
T2 sequence (whole entry): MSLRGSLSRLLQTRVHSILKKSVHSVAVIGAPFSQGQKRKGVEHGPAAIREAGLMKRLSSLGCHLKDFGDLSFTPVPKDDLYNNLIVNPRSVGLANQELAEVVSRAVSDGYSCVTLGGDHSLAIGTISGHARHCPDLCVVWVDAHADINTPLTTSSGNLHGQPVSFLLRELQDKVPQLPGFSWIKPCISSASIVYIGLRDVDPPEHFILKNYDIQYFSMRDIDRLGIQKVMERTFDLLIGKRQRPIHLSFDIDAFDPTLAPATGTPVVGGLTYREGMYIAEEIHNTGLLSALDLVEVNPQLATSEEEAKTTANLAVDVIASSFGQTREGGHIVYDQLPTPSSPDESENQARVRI

[6] = target: T3, Proteasome subunit beta (Trypanosoma cruzi) (UniProt O96673); assay: Trypanosoma cruzi proteasome chymotrypsin-like activity (TcProtChymo) assay.; further: in the data most compounds retested in dose-response had high values; assay type: functional; conditions: 9.37 µM
T3 sequence (whole entry): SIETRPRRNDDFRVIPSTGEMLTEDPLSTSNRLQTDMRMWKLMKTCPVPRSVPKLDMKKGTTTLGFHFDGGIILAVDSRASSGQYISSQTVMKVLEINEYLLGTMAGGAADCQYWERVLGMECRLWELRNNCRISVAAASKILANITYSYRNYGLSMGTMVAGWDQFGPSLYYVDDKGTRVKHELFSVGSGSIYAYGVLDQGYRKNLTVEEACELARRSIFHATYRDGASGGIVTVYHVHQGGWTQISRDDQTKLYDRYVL

Homo sapiens = organism: Homo sapiens; assay: To identify inhibition of the IFN signalling (Jak-Stat) pathway via expression of an eGFP reporter gene under the control of an IFN-stimulated response element (ISRE) containing MxA promoter.; assay type: functional; conditions: 30 µM
[7] = target: T4, Tyrosyl-tRNA synthetase, putative (Trypanosoma cruzi (strain CL Brener)) (UniProt Q4DSP6); assay: Trypanosoma cruzi tyrosyl tRNA synthetase (TcYRS) _High Tyrosine SOP; assay type: functional; conditions: 30 µM; further: in the data most compounds retested in dose-response had high values
T4 sequence (whole entry): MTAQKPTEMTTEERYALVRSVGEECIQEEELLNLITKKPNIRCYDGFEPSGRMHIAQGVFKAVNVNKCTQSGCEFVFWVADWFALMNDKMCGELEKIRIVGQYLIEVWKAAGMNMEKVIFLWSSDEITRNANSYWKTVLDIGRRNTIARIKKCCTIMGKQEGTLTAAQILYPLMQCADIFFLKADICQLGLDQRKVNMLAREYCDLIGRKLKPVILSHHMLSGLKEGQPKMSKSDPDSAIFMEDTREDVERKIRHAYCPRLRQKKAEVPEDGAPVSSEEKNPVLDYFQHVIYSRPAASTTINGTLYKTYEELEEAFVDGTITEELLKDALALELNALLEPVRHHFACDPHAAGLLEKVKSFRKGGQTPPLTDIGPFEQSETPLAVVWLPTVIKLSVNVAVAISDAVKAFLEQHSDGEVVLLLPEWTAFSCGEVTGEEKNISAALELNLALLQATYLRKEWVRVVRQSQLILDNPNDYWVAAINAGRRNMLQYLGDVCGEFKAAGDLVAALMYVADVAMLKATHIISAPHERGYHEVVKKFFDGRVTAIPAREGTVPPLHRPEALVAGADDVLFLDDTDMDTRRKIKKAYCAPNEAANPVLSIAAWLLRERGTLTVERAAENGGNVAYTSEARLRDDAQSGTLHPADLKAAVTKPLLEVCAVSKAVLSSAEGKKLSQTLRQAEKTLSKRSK

[8] = target: T4, Tyrosyl-tRNA synthetase, putative (Trypanosoma cruzi (strain CL Brener)); assay: Trypanosoma cruzi tyrosyl tRNA synthetase (TcYRS) SOP; assay type: functional; conditions: 30 µM
[9] = target: Chromo domain-containing protein 1 (Saccharomyces cerevisiae (strain ATCC 204508 / S288c) (Baker's yeast)) (UniProt P32657); assay: ScCHD-1 Enzyme Inhibition Assay; assay type: functional; conditions: 30 µM; further: in the data most compounds retested in dose-response had high values
Sequence of Chromo domain-containing protein 1 (Saccharomyces cerevisiae (strain ATCC 204508 / S288c) (Baker's yeast)) (P32657 whole entry, the tested form may be a part): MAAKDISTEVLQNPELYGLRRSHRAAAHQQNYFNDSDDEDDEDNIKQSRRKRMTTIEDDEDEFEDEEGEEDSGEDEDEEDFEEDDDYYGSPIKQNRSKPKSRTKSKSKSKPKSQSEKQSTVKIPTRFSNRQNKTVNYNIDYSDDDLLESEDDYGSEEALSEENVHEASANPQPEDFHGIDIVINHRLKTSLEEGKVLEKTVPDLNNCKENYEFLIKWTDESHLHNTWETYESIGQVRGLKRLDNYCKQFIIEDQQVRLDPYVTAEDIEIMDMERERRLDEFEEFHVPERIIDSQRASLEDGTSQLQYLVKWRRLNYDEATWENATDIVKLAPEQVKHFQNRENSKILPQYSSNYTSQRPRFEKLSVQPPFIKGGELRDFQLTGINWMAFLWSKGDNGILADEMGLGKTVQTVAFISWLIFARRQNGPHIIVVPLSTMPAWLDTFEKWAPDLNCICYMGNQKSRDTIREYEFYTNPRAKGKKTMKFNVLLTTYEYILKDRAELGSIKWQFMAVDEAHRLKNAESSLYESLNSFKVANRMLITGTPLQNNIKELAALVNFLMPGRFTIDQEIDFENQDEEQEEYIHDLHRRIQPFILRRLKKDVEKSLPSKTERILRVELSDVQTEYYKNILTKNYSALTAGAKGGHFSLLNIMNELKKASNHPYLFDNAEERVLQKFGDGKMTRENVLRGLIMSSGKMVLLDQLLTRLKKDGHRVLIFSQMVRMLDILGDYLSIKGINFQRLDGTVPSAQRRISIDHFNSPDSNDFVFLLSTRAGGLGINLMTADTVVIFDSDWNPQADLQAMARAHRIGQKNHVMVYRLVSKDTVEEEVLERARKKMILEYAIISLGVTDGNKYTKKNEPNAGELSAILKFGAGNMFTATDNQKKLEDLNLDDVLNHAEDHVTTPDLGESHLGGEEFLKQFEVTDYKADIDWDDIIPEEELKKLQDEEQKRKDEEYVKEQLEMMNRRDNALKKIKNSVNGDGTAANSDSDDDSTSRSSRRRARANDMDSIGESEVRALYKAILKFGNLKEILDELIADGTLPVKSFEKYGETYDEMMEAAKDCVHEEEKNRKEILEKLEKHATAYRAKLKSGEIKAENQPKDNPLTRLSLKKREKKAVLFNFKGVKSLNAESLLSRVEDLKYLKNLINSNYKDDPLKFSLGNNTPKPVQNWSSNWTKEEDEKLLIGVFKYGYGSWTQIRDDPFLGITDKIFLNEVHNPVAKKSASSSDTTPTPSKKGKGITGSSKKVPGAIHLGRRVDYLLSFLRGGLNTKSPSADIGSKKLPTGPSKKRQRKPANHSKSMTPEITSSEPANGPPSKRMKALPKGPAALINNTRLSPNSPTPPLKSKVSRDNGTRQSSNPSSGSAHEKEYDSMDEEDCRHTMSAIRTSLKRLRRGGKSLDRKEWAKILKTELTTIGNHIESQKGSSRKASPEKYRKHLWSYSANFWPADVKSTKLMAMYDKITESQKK

Sequence of Protein translocase subunit SecA (Escherichia coli (strain K12)) (P10408 whole entry): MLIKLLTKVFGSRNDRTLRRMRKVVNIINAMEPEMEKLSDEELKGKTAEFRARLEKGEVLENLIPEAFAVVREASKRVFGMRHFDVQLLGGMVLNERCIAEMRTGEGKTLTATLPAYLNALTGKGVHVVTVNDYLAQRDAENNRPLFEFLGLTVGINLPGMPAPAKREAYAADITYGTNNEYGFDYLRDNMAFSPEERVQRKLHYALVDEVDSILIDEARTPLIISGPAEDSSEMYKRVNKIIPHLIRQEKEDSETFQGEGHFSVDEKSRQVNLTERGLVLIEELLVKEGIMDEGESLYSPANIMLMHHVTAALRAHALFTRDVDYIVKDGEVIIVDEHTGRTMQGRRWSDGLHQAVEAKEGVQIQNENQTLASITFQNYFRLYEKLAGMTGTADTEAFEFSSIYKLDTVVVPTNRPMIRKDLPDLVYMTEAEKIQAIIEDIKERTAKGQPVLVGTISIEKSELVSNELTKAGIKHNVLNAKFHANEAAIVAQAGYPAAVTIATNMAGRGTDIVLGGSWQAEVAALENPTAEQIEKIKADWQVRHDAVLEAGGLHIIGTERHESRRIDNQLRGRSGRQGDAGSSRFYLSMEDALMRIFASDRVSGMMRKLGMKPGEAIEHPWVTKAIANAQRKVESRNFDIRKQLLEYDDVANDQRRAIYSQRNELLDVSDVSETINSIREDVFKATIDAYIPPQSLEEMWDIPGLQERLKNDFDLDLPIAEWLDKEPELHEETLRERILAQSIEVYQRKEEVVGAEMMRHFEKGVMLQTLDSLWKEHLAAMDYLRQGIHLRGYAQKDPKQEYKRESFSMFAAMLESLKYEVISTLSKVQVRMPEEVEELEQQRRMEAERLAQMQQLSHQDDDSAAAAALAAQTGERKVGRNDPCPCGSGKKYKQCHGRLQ
Sequence of Sialic acid-binding Ig-like lectin 9 (Homo sapiens) (Q9Y336 whole entry): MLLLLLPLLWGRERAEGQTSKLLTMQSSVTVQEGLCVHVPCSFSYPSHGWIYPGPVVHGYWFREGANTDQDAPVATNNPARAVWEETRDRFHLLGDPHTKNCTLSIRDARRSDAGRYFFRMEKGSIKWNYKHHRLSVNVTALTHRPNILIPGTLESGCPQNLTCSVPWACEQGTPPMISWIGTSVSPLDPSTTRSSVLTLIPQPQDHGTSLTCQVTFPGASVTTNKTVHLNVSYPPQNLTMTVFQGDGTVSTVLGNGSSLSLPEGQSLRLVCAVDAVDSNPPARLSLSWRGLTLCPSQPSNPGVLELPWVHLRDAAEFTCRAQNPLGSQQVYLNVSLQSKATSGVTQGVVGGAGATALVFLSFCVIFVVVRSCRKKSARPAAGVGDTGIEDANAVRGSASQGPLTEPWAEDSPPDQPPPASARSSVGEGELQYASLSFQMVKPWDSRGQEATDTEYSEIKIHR

Structure (SMILES)	Percent Effect [1] [%]	Percent Effect [2] [%]	Percent Effect [3] [%]	Percent Effect [4] [%]	Percent Effect (Trypanosoma cruzi) [%]	Percent Effect [5] [%]	Percent Effect [6] [%]	Percent Effect (Homo sapiens) [%]	Percent Effect [7] [%]	Percent Effect [8] [%]	Percent Effect [9] [%]
O=C(NCCCn1cccn1)C1(c2ccc(F)cc2)CC1	0.73	16.4	0.361	3.37	3.72	10.4	8.87	-5.73	6.45	12.5	-4.26
CNS(=O)(=O)c1ccc(C(=O)NC2CCOc3ccccc32)o1 (stereo not given)	-5.29	18.4	0.291	1.37	0.682	-3.55	11.8	17.5	2.13	18.2	-7.69
CN(Cc1cccs1)C(=O)CS(=O)(=O)Cc1ccc(Cl)c(Cl)c1	-3.83	2.6	4.47	-21.6	5.39	-2.74	16.7	6.68	-11.4	-2.35	-21.7
CC(C)(C)C(=O)NCCn1ccc(-c2ccncc2)n1	-2.96	2.74	-5.12	4.58	3.33	11.4	9.23	21.9	1.07	2.5	-2.64
COCC1CN(Cc2ccc(C)o2)Cc2ncn(CC3CC3)c21 (stereo not given)	0.368	5.2	-2.46	5.95	6.79	-6.9	3.99	-10.6	1.07	1.24	-7.38
CC(CNC(=O)c1ccccc1Oc1cccnc1)N(C)C (stereo not given)	-2.21	10.8	-2.99	12.9	5.41	-0.476	5.69	-6.47	3.7	9.76	-1.53
Cc1ccc(C(=O)N2CCN(C(=O)Nc3ccccn3)CC2)o1	-7.04	-2.6	9.04	-0.542	-5.58	2.32	9.13	11	0	-4.71	-16.4
CS(=O)(=O)CCC(=O)NC1(c2cccc(Br)c2)CC1	-2.11	13.5	-4.94	18.2	6.37	1.43	15	-3.85	3.7	12.2	-3.61
O[C@H]1[C@H](n2cc(-c3ccccc3)nn2)c2ccccc2C12CCNCC2	-1.97	6.94	-7.62	0.48	1.65	-1.77	10.2	12.5	5.26	15.4	-2.48
CCCn1[nH]cc/c1=N\C(=O)CN1CCn2c(nnc2C2CC2)C1	-2.72	21.1	-11.3	-5.47	-4.13	3.83	16.5	22.7	5.39	9.76	-10.1
CN(Cc1ccsc1)C(=O)c1cc2c([nH]c1=O)CCCC2=O	-3.09	13.5	-2.3	9.82	-2.32	-0.185	16.5	3	4.95	18.3	-6.06
Cc1cc(C(C)NC(=O)N2CCC(n3cncn3)CC2)c(C)s1 (stereo not given)	-4.4	7.59	-0.225	9.65	1.23	-2.28	-4.01	3.67	1.48	3.8	-3.57
NC(=O)C1(c2cnccn2)CCCN1Cc1cc2ccccc2o1 (stereo not given)	-2.52	6.76	11.2	3.94	-1.78	-2.09	14.2	1.46	9.68	16.9	-6.96
CC(C)C(=O)NCC(=O)N(C)C1CCCN(C2Cc3ccccc3C2)C1 (stereo not given)	0.272	8.11	-4.7	3.43	-3.48	0.476	14.3	11.7	-1.59	-26.8	-2.54
O=C(COc1cccc(Br)c1)N1CCN(c2nccs2)CC1	-4.01	18.7	3.31	10.4	4.58	47.4	19.4	26.2	3.83	16.1	84.6
CCc1cnc(N2CC3(CCN(C(=O)c4ccoc4)C3)C2)nc1	-7.71	-10.4	3.45	3.13	-2.46	5.52	9.65	8.56	-2.15	-1.24	-0.64
CCS(=O)(=O)N1CCC2(CC(=O)N(c3cccc(C)c3)C2)C1 (stereo not given)	-2.42	8	-0.745	0.841	1.54	-48.9	8.21	-25.8	8.33	27.5	-6.79
COCCN1C(=O)[C@]2(CC[C@@H]3CN(C(=O)NCC(C)C)C[C@@H]32)N=C1C	1.47	5.33	-2.77	-5	5.41	-49.3	5.3	-20.3	1.04	0	-4.55
CCOc1ncccc1NC(=O)c1sccc1C	-2.31	-1.39	2.84	-14.7	-4.57	2.21	23.2	-6.94	4.21	7.69	4
CCN1CCn2c(C)cnc2C12CCN(C(=O)CC(C)C)CC2	-1.23	10.7	6.38	-1.92	-4.83	-59	18.1	1.06	0	5	-5.61

From ChEMBL document CHEMBL3988442, “University of Dundee, Small-Polar-MMV Screening Library” (2021)
